In PubChem BioAssay (NCATS) one finds Potency data, which are given here for 24 compounds.

Structures are written as SMILES. Results filed as inconclusive are left out. A call without a number means that no potency is given here. The source made the active and inactive calls. Calls follow the shape of the dose curve; as a rule, active = well fitted inhibition curve with a large enough effect; inconclusive = small, poorly fitted or top-dose-only effect; inactive = no such curve, though single readings can be large or run the other way.
Potency is read from the fitted curve at half-maximal effect.

This experiment concerns Zika virus NS2B-NS3 protease (linked construct). Put plainly: Primary screen NINDS Rhodamine qHTS for Zika virus inhibitors (AID 1347160). Also: nearly all actives have a fitted effect of over 55% in size. Conditions: purified NS2B-NS3 protease, Rhodamine110 substrate fluorescence; series mostly up to 33.1 µM. In a few lines:
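Kinetic fluorescence (Ex 480 nm, Em 540 nm) over 15 min with 1.5 microM Rhodamine110 peptide and 25 nM linked protease.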
(In general: qHTS replaces the single test concentration by a dilution series.)
Consider `CC(=O)OC1C(CO)OC(O[C@H]2[C@H](OC(=O)[C@]34CCC(C)(C)C[C@H]3C3=CCC5[C@@]6(C)CC[C@H](O[C@@H]7O[C@H](C(=O)O)[C@@H](O)[C@H](O[C@@H]8OC[C@@H](O)[C@H](O)[C@H]8O)[C@H]7O[C@@H]7O[C@H](CO)[C@H](O)[C@H](O)[C@H]7O)[C@@](C)(C=O)C6CC[C@@]5(C)[C@]3(C)C[C@H]4O)O[C@H](C)[C@H](OC3OC(C)C(OC4OCC(O)C(O)C4O)C(O)C3O)[C@@H]2O)C(O)C1O` (some centres undefined), for which the Potency entry was “inactive”. With `COc1cc(C)c(C(=O)O[C@@H]2[C@H](O)[C@@H](CO)O[C@H]2n2ccc(=O)[nH]c2=O)c(OC)c1`, the Potency entry was “inactive”. The entry for `Cc1noc2c1-c1ccccc1C(c1ccc(Cl)cc1)=N[C@H]2CC(N)=O` is “inactive”; for `O=C(O[C@@H]1O[C@H](CO)[C@@H](O)[C@H](O)[C@H]1O)c1ccccc1` it is “inactive”.

In the case of `COc1ccnc2[nH]cc(C(=O)C(=O)N3CCN(C(=O)c4ccccc4)CC3C)c12` (centres undefined), the Potency result is “inactive”. Next, `CC(=O)c1ccc(O[C@@H]2OC[C@@H](O)[C@H](O)[C@H]2O[C@]2(CO)O[C@H](CO)[C@@H](O)[C@@H]2O)c(O)c1`: “inactive”. The entry for `CC(C)=CCC/C(C)=C/CO[C@@H]1O[C@H](CO[C@@H]2O[C@@H](CO)[C@H](O)[C@H]2O)[C@@H](O)[C@H](O)[C@H]1O` is “inactive”. As for `Cc1occc(=O)c1O[C@@H]1O[C@H](CO[C@@H]2OC[C@](O)(CO)[C@H]2O)[C@@H](O)[C@H](O)[C@H]1O`, the Potency result is “inactive”. `C=C1CCC2(OC1)OC1CC3C4CC=C5CC(O)CC(O[C@@H]6OC[C@H](OC(=O)C(O)C(C)CC)[C@H](O)[C@H]6O[C@@H]6O[C@@H](C)[C@H](O)[C@@H](O)[C@H]6O)C5(C)C4CCC3(C)C1C2C` (some centres undefined): the Potency entry was “inactive”. Consider `C=CC(C)(C)C12Nc3c(ccc4c3OC(C)(C)C=C4)C1(O)CC1C(=O)N3CCCC3C(=O)N12` (centres undefined), for which the Potency entry is “inactive”. Next, `C/C=C/C=C/[C@@H]1O[C@](O)([C@H](CC)C(=O)NC/C=C/C=C(\C)[C@@H](OC)[C@@H](C)[C@@H]2O[C@H](/C=C/C=C/C=C(\C)C(=O)c3c(O)ccn(C)c3=O)[C@H](O)[C@@H]2O)[C@H](O)[C@H](O)C1(C)C`: “inactive”; `CC1=C2CC(C)(C)CC2C(O)C2=C(C1)C(=O)OC2O` (centres undefined): “inactive”. Next, `C=CC(C)(O)CC/C=C(\C)C(=O)O[C@@H]1[C@@H](O)[C@H](OC(C)(C=C)CC/C=C(\C)C(=O)O[C@@H]2O[C@H](CO)[C@@H](O)[C@H](O)[C@H]2O)O[C@H](CO)[C@H]1OC(=O)/C(C)=C/CCC(C)(O)C=C` (some centres undefined): “inactive”. `C[C@@H]1O[C@@H](O[C@@H]2[C@@H](O)[C@H](O[C@H]3[C@H](O[C@H]4CC[C@@]5(C)C(CC[C@]6(C)C5CC=C5[C@@H]7CC(C)(C)CC[C@]7(C(=O)O[C@@H]7O[C@H](CO)[C@@H](O)[C@H](O)[C@H]7O)CC[C@]56C)C4(C)C)O[C@H](C(=O)O)[C@@H](O)[C@@H]3O)OC[C@H]2O)[C@H](O)[C@H](O)[C@H]1O` (some centres undefined): the Potency entry is “inactive”.

As to `C=C(CO)C(=O)O[C@H]1C[C@@]23O[C@@H]2CC/C(=C/[C@H]2OC(=O)C(=C)[C@H]12)CO[C@H]3O`, the Potency result is “inactive”. As to `CC1=CC(=O)C2C(C)(C)CCC[C@]2(C)[C@H]1CC[C@H](C)CC(=O)O` (some centres undefined), the Potency result is “inactive”.

Regarding `CC1CCCCCCCc2cc(O)cc(O)c2C(=O)O1` (centres undefined), the Potency was 15.8 µM (active). For `CC(=C\C(C)O)/C=C(\C)C(=O)CC1CC(CC(N)=O)CC(=O)O1` (centres undefined), the Potency entry is “inactive”. For the compound `C/C=C(\C)C(=O)OCC1OC(OCC2OC(OC3(CO)OC(CO)C(O)C3O)C(O)C(O)C2O)C(O)C(O)C1O` (centres undefined), the Potency entry is “inactive”. With `CC(CCc1ccc(O)cc1)O[C@@H]1O[C@H](CO[C@@H]2OC(CO)[C@H](O)[C@H]2O)[C@@H](O)[C@H](O)[C@H]1O` (some centres undefined), the Potency result is “inactive”. On to `CC12CC(O)C(O)C=C1c1cc(O)cc(O)c1C(=O)O2` (centres undefined), for which the Potency result is “inactive”. Turning to `CC1(C)C[C@H](O)C[C@@]2(C)[C@H]1[C@H](O)C=C1COC(=O)[C@@]12O`, the Potency result was “inactive”. The entry for `C[C@@]12CC3(S(=O)(=O)O)OC(O1)[C@]1(COC(=O)c4ccccc4)[C@H]3C[C@]21O[C@@H]1O[C@H](CO)[C@@H](O)[C@H](O)[C@H]1O` is “inactive”; for `COc1cc(/C=C/C(=O)O[C@H]2[C@@H]3C=CO[C@@H](O[C@@H]4O[C@H](CO)[C@@H](O)[C@H](O)[C@H]4O)[C@@H]3[C@@]3(CO)O[C@@H]23)ccc1O` it is “inactive”.
